# ALR inh – inhibitors of human ALR sulfhydryl oxidase, primary screen, biochemical, H2O2 detection, HRP-luminol luminescence, single point | FAD-linked sulfhydryl oxidase ALR (Homo sapiens), P55789 | purified ALR, DTT oxidation | inhibition, % (test concentration not listed) | 290,000 compounds, 3.8% hits | AID 485317, 2010;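 active means mean replicate inhibition above about 79%, with every replicate also reaching it, limit read from the data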
# Target sequence (P55789 whole entry, looked up): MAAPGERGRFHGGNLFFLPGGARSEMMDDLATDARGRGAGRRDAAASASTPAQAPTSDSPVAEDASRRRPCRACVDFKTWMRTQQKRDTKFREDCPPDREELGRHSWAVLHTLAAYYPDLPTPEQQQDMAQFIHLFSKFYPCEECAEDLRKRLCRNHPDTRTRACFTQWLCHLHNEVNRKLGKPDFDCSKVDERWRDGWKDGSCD
# PABP polyA inh – PABP poly(A) RNA binding inhibitors, primary screen, biochemical, fluorescence polarization, uHTS; inhibition, % at 35 µM; 290,000 compounds, 1% hits; AID 2014, 2009;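 further: calls also rest on retests at 20 µM and on dose response follow-up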
# MLLE-PAM2 inh – inhibitors of PABP1 MLLE–PAM2 peptide binding, primary screen, biochemical, fluorescence polarization, FITC-PAM2, GST-MLLE; Polyadenylate-binding protein 1 (Homo sapiens), P11940; inhibition, % at 20 µM; 360,000 compounds, 0.36% hits; in the data active means inhibition above about 35%, passing the limit was not always enough;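 further: plate controls were DMSO wells with GST-MLLE for no effect and wells lacking GST-MLLE protein for full effect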
# eIF4H FP inh – human eIF4H binding inhibitors, primary screen, translation initiation inhibitor project, biochemical, uHTS, fluorescence polarization; 290,000 compounds, 0.94% hits; inhibition, % at 35 µM; Eukaryotic translation initiation factor 4H (Homo sapiens), Q15056; eIF4H fluorescence polarization binding assay;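 further: calls also rest on retests at 20 µM and on dose response follow-up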
# UBC9 SUMO inh – inhibitors of in vitro SUMOylation cascade, primary screen, biochemical, HTRF, uHTS. SUMO-conjugating enzyme UBC9 (Homo sapiens), P63279. HTRF SUMOylation assay, SAE1/SAE2 + UBC9. inhibition, % at 35 µM. 290,000 compounds, 0.36% hits; in the data active means inhibition above about 50%, passing the limit was not always enough
# Target sequence (P63279 whole entry, looked up): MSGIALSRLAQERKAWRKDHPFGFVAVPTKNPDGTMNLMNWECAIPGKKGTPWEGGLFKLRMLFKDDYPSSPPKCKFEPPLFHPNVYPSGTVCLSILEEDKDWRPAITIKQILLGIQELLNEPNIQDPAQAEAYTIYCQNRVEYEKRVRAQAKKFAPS
# Efflux pump mplx – inhibitors of Candida efflux pumps in yeast, primary screen, S. cerevisiae, Nile Red, multiplex; 330,000 compounds, 0.44% hits; S. cerevisiae Candida pump triplex; inhibition, % at 10 µM; AID 485275, 2010;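 active means plate passing quality check with inhibition over a set limit, or well fluorescence over plate mean plus 4 SD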;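 further: Nile Red retained in pooled yeast measured as flow cytometry median fluorescence; 0% = buffer negative control and 100% = Enniatin B positive control; higher means more Nile Red kept so more efflux inhibition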
# Yeast cmpd fluor – flagged as fluorescent in efflux inhibitor counter-screen; S. cerevisiae AD/pABC3, compound fluorescence, flow cytometry; fluorescence ratio to DMSO, % at 10 µM; shares compounds with Efflux pump mplx; 1,700 compounds, 4% hits;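 active means fluorescence ratio to DMSO above its plate's cutoff, the plate mean ratio plus 5 SD, cut at about 210% in these data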;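 further: unstained yeast with no Nile Red so the signal is compound autofluorescence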
# CaMdr1 efflux inh – inhibitors of Candida albicans Mdr1 efflux, confirmation, flow cytometry, singleplex, Cherry Pick1 set; shares compounds with Efflux pump mplx; S. cerevisiae AD/CaMDR1, Nile Red efflux; AID 588518, 2011; 1,700 compounds, 1% hits; inhibition, % at 10 µM; in the data active means inhibition above about 26%;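 further: 0% = DMSO vehicle and 100% = reference inhibitor; higher means more Nile Red retained so more efflux inhibition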
# Cdr2 pump inh – inhibitors of Candida albicans Cdr2 efflux pump, confirmation, S. cerevisiae AD/CaCDR2, flow cytometry, cherry pick 1, singleplex; AID 588520, 2011; shares compounds with Efflux pump mplx; Nile Red retention; 1,700 compounds, 4% hits; Nile Red retention ratio vs DMSO, % at 10 µM; in the data active means Nile Red retention ratio vs DMSO above about 190%;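 further: higher ratio means more blocking of Cdr2 efflux of the dye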
# CaCdr1 efflux inh – inhibitors of Candida albicans Cdr1 efflux pump, confirmation, S. cerevisiae AD/CaCDR1, flow cytometry, cherry pick 1, singleplex; shares compounds with Efflux pump mplx; AID 588522, 2011; inhibition, % at 10 µM; 1,700 compounds, 1% hits; Nile Red efflux;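 active means inhibition above the screen-wide mean plus twice its standard deviation, cut at about 32% in these data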
# * hit, by the source's call; nt = no result given; ! = not active in a repeat. Sampled rows, rich in hits. Any-hit rate of the full collection: about 4.7%. Unless noted, how the calls were made is not given here.
SMILES,ALR inh,PABP polyA inh,MLLE-PAM2 inh,eIF4H FP inh,UBC9 SUMO inh,Efflux pump mplx,Yeast cmpd fluor,CaMdr1 efflux inh,Cdr2 pump inh,CaCdr1 efflux inh
O=S(=O)(c1cccc(-c2cn3cc(Cl)ccc3n2)c1)N1CCOCC1,32,3,3,-2,8,0,nt,nt,nt,nt
COC(=O)/C=C/c1ccc2c(c1)OCO2,-3,-9,1,7,3,0,nt,nt,nt,nt
CCOC(=O)C1=C(C)N(c2ccc(C)c(C)c2)C(=O)/C1=C\c1ccco1,2,-1,9,-3,8,0,nt,nt,nt,nt
CCN=C1SCC(=O)N1c1ccc(OC)cc1,-20,-5,-5,-8,-6,0,nt,nt,nt,nt
O=[N+]([O-])c1ccc(N=Nc2ncc[nH]2)cc1,32,-10,18,-2,-22,0,nt,nt,nt,nt
COC(=O)c1ccc(S(=O)(=O)N2CCc3ccccc32)cc1,-22,-1,-10,-2,-21,0,nt,nt,nt,nt
Cc1cccnc1NC(=O)CCc1nnc2ccc(NCc3ccco3)nn12,-8,12,11,21,16,0,nt,nt,nt,nt
O=C(CN1CCN(c2ccc(Cl)cc2)CC1)Nc1ccc(F)cc1,11,12,-3,10,2,0,nt,nt,nt,nt
CC1(C)CC(NC(=O)COc2ccc3ccc(=O)oc3c2)CC(C)(C)N1,-1,3,3,9,20,0,nt,nt,nt,nt
Cn1c(=O)c(C#N)c(-c2ccc(F)cc2)c2cc(C(=O)c3cc(Cl)cc(Cl)c3O)cnc21,-13,12,-4,5,43,0.3*,92,0,106,0
COC(=O)c1c(N2C(=O)Nc3ccccc3N2O)sc(C)c1C,6,-8,4,3,9,0,nt,nt,nt,nt
COc1cc(NC(=O)c2ccc3c(SCC(=O)O)c4c(nc3c2)CCC4)cc(OC)c1OC,-5,45,-16,42,3,1,nt,nt,nt,nt
COc1ccc(NC(=O)Nc2cccc3c2O[C@H](CN(C)C(=O)NC2CCCCC2)[C@@H](C)CN([C@H](C)CO)C3=O)cc1,-5,nt,7,nt,nt,0,102,0,119,0
O=C(COC(=O)c1ccccc1Br)NCCC1=CCCCC1,-34,8,2,-5,22,0,nt,nt,nt,nt
CCOc1ccc(S(=O)(=O)N2CCN(C(=O)c3ccncc3)CC2)cc1,-3,-2,-4,-9,-1,7.4*,89,0,91,0
COc1ccccc1NC(=O)N(C)C[C@@H]1OCc2cnnn2CCCC(=O)N([C@H](C)CO)C[C@H]1C,nt,nt,-7,nt,nt,nt,nt,nt,nt,nt
CN(C)Cc1c(OC(=O)c2ccc(N)cc2)ccc2ccccc12,nt,nt,11,nt,nt,nt,nt,nt,nt,nt
CC(C)(C)S(=O)(=O)c1ccsc1C(=O)O,-2,5,1,-10,3,14*,98,0,109,0
COc1cc(NC(=O)CCNS(=O)(=O)c2ccc3c(c2)CCC(=O)N3)cc(OC)c1,-3,6,-10,0,-10,13*,105,0,105,0
Cc1ccc(S(=O)(=O)N(CC(=O)N/N=C/c2cccc3c2OCCO3)c2ccccc2F)cc1,-15,-5,-10,6,-1,0.5*,90,0,108,0
CC(/C=C1\SC(=S)N(NS(=O)(=O)c2ccc(C)cc2)C1=O)=C\c1ccccc1,4,13,0,3,59*,0,109,0,104,0
CCCCCCCC(=O)Nc1cc(C(=O)NCCC)ccc1N1CCC2(CC1)CC(c1ccccc1)=NO2,-2,-1,4,6,-12,0.9*,117,0,116,0
O=C(NCCN1CCN(c2ccccc2)CC1)Nc1ccc(Cl)cc1,67,-9,4,-6,7,0,nt,nt,nt,nt
O=C(Oc1c(-c2ccccc2)c(=O)n2c3c(cccc13)CC2)c1cccc([N+](=O)[O-])c1,30,0,-3,-4,1,0.6*,102,0,101,0
O=C(NNC(=O)c1cccs1)c1ccc(S(=O)(=O)N2CCCCC2)cc1,0,0,8,-5,-5,11*,98,0,96,0
SMILES,ALR inh,PABP polyA inh,MLLE-PAM2 inh,eIF4H FP inh,UBC9 SUMO inh,Efflux pump mplx,Yeast cmpd fluor,CaMdr1 efflux inh,Cdr2 pump inh,CaCdr1 efflux inh
Nc1nc(CN2CCN(c3ccccc3F)CC2)nc(N2CCCc3ccccc32)n1,0,-7,-3,-4,-11,0,nt,nt,nt,nt
CCCSc1nnc(N)s1,-5,-1,7,-3,6,18*,118,1,155,1
CCn1c(SCC(N)=O)nc2sc3c(c2c1=O)CCN(C)C3,40,24,26,47,3,0,nt,nt,nt,nt
CC(C)(C)OC(=O)NCc1ccc(NC(=O)c2nc[nH]c2C(=O)NCCCCCCNC(=O)c2[nH]cnc2C(=O)Nc2ccc(CNC(=O)OC(C)(C)C)cc2)cc1,-5,nt,-7,nt,nt,1.8*,106,1,123,2
COc1ccc(OC)c(NC(=O)NNC(=O)c2cc3occc3[nH]2)c1,53,2,-3,-3,7,1.2*,100,0,101,0
Cc1nnc(SCc2ccc([N+](=O)[O-])cc2)o1,-16,8,3,-5,-8,1.0*,110,0,106,0
N#CCCn1c(=S)[nH]c2ccccc21,28,-5,-96,-10,8,0,nt,nt,nt,nt
C[C@H](CO)N1C[C@H](C)[C@@H](CN(C)S(=O)(=O)c2cn(C)cn2)Oc2c(NS(=O)(=O)c3cn(C)cn3)cccc2C1=O,nt,nt,14,nt,nt,0,nt,nt,nt,nt
O=C(CN1C(=O)CCSc2ccccc21)Nc1ccc2c(c1)OCO2,5,4,0,2,4,0,95,0,107,0
CCc1ccc(C2=CC(c3cc(Br)ccc3F)n3ncnc3N2)cc1 (stereo not given),3,-4,28,-10,31,0.9*,102,0,105,0
CCOC(=O)c1c(NC(=O)CSc2nc3ccccc3c(=O)n2-c2ccccc2)sc(C(C)=O)c1C,-8,3,-16,-13,5,0,nt,nt,nt,nt

# Bioassay records from PubChem BioAssay.
